Parameters in all cases: scale not given: direction of the effect not stated beside the values
Test [1] concerns the target Protein translocase subunit SecA (Escherichia coli (strain K12)) (UniProt P10408). In words: Assay to Identify E. coli SecA ATPase Inhibitors. The conditions noted are these: 30 µM. The class given is functional.
The target in test [2] is T1, Ubiquitin-activating enzyme e1, putative (Leishmania donovani (strain BPK282A1)) (UniProt E9BSI1).
T1 sequence (whole entry): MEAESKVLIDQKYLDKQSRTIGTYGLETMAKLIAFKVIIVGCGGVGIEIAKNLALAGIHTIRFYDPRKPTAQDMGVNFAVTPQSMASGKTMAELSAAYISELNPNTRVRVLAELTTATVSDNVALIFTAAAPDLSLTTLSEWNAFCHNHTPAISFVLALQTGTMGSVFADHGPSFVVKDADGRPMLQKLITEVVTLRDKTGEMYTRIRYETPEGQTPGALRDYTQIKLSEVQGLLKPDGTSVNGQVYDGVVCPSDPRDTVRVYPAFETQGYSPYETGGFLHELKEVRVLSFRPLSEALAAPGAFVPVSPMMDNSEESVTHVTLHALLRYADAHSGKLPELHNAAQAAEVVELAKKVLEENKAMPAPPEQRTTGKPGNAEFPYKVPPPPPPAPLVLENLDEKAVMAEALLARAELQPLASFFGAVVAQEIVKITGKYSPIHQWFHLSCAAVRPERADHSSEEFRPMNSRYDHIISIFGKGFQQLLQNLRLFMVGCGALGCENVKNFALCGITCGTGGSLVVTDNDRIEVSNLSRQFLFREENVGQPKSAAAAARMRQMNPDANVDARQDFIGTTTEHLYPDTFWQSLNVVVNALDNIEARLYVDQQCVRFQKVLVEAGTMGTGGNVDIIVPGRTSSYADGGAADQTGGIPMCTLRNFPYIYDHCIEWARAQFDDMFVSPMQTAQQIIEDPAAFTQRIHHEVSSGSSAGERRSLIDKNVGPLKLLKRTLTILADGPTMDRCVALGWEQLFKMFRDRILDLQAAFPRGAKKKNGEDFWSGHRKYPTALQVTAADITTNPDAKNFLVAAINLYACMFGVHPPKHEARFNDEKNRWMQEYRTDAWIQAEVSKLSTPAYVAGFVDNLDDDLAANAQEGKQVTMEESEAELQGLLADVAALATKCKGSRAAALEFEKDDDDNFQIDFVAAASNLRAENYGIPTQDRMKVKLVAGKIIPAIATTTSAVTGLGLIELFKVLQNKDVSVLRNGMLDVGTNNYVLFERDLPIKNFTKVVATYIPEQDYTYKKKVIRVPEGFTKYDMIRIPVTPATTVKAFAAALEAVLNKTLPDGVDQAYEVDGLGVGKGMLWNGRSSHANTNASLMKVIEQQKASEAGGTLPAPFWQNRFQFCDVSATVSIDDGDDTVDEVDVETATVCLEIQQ
The experiment in a line: Leishmania donovani Ubiquitin Activating Enzyme (LdE1). The class given is functional. The conditions noted are these: 30 µM.

Test [3] has as its target AMP-activated protein kinase, AMPK (Homo sapiens) (UniProt P54646+O43741+P54619+Q9UGJ0+Q9Y478+Q13131+Q9UGI9). In words: AMP-dependent Kinase enzyme assay. An in vitro enzyme assay that detects ADP turnover that is directly proportional to AMPK activity. This uses naive AMPK that is activated during the assay with MK-8722. The format is functional. The conditions noted are these: 30 µM.

The target of test [4] is Sialic acid-binding Ig-like lectin 9 (Homo sapiens) (UniProt Q9Y336). The experiment in a line: Hs-Siglec9 ALPHAscreen SOP 20170721. The conditions noted are these: 10 µM. In general terms: Alpha assays give light when donor and acceptor beads are brought close together.
Sialic acid-binding Ig-like lectin 9 (Homo sapiens), sequence (Q9Y336 whole entry): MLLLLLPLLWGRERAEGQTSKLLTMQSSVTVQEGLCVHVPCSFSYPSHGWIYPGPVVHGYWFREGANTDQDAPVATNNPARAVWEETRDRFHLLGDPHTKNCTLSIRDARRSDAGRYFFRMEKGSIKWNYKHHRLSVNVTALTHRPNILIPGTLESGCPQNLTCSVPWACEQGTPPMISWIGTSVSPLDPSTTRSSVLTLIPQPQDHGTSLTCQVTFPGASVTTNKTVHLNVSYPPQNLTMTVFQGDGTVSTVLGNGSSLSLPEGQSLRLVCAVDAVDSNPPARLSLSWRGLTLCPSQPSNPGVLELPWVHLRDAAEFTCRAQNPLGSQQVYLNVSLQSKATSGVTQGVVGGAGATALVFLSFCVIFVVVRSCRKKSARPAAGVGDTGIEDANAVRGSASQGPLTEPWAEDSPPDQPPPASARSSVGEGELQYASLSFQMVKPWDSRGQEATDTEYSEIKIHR
Another test deals with Trypanosoma cruzi. In words: Trypanosoma cruzi phosphomannomutase and mannose-1-phosphate guanylyltransferase assay. The conditions noted are these: 10 µM. The class given is functional.
In test [5] the target is T2, Arginase-2, mitochondrial (Homo sapiens) (UniProt P78540).
T2 sequence (whole entry): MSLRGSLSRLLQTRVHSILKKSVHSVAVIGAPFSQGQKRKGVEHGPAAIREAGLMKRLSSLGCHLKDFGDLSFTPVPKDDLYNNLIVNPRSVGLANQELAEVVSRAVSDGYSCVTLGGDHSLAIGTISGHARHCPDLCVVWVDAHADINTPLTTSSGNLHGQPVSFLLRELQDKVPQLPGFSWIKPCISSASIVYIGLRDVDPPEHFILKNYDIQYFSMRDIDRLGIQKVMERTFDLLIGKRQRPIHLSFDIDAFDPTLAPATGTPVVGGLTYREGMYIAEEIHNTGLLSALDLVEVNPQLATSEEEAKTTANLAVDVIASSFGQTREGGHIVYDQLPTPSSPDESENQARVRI
In words: in vitro enzyme assay to detect the production of urea directly proportional to the activity of Arginase II. Further: in the data most compounds retested in dose-response had high values. The class given is functional. Particulars: 33.3 µM.

The target in test [6] is T3, Proteasome subunit beta (Trypanosoma cruzi) (UniProt O96673).
T3 sequence (whole entry): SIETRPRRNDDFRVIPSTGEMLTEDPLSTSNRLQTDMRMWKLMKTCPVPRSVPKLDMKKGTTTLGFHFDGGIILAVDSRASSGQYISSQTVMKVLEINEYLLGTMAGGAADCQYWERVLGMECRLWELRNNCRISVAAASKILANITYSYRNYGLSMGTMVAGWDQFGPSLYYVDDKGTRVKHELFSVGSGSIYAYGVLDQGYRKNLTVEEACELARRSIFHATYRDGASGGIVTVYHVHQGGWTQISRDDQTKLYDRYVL
The experiment in a line: Trypanosoma cruzi proteasome chymotrypsin-like activity (TcProtChymo) assay. Further: in the data most compounds retested in dose-response had high values. The class given is functional. Particulars: 9.37 µM.

The species named for another test is Homo sapiens. The experiment in a line: To identify inhibition of the IFN signalling (Jak-Stat) pathway via expression of an eGFP reporter gene under the control of an IFN-stimulated response element (ISRE) containing MxA promoter. The format is functional. Particulars: 30 µM. (In general: Reporter assays use an easily measured gene product as a stand-in for the process of interest.)

Test [7] deals with T4, Tyrosyl-tRNA synthetase, putative (Trypanosoma cruzi (strain CL Brener)) (UniProt Q4DSP6).
T4 sequence (whole entry): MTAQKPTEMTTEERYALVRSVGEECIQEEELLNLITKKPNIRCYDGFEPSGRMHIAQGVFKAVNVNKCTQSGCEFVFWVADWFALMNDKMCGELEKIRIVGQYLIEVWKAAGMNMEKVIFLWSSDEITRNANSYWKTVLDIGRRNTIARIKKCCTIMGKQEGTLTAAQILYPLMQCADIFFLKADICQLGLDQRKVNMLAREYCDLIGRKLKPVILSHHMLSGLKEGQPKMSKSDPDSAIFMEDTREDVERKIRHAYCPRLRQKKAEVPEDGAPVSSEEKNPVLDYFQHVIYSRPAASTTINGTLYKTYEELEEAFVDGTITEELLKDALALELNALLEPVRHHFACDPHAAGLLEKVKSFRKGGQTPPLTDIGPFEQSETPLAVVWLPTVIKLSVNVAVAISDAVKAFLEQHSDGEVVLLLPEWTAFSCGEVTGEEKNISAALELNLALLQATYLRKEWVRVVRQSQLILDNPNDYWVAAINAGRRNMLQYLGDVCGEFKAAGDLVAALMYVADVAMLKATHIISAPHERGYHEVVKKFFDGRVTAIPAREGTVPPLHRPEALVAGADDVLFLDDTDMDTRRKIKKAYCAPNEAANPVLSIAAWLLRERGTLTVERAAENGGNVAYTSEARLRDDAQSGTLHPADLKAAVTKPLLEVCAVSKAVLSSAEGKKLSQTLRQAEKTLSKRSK
The experiment in a line: Trypanosoma cruzi tyrosyl tRNA synthetase (TcYRS) _High Tyrosine SOP. Further: in the data most compounds retested in dose-response had high values. The class given is functional. The conditions noted are these: 30 µM.

Test [8] addresses T4, Tyrosyl-tRNA synthetase, putative (Trypanosoma cruzi (strain CL Brener)). In words: Trypanosoma cruzi tyrosyl tRNA synthetase (TcYRS) SOP. The class given is functional. Particulars: 30 µM.
Test [9] addresses Chromo domain-containing protein 1 (Saccharomyces cerevisiae (strain ATCC 204508 / S288c) (Baker's yeast)) (UniProt P32657). The experiment in a line: ScCHD-1 Enzyme Inhibition Assay. Further: in the data most compounds retested in dose-response had high values. The class given is functional. The conditions noted are these: 30 µM.

For some of these results: Measured potencies and affinities stand elsewhere.

Chromo domain-containing protein 1 (Saccharomyces cerevisiae (strain ATCC 204508 / S288c) (Baker's yeast)), sequence (P32657 whole entry, the tested form may be a part): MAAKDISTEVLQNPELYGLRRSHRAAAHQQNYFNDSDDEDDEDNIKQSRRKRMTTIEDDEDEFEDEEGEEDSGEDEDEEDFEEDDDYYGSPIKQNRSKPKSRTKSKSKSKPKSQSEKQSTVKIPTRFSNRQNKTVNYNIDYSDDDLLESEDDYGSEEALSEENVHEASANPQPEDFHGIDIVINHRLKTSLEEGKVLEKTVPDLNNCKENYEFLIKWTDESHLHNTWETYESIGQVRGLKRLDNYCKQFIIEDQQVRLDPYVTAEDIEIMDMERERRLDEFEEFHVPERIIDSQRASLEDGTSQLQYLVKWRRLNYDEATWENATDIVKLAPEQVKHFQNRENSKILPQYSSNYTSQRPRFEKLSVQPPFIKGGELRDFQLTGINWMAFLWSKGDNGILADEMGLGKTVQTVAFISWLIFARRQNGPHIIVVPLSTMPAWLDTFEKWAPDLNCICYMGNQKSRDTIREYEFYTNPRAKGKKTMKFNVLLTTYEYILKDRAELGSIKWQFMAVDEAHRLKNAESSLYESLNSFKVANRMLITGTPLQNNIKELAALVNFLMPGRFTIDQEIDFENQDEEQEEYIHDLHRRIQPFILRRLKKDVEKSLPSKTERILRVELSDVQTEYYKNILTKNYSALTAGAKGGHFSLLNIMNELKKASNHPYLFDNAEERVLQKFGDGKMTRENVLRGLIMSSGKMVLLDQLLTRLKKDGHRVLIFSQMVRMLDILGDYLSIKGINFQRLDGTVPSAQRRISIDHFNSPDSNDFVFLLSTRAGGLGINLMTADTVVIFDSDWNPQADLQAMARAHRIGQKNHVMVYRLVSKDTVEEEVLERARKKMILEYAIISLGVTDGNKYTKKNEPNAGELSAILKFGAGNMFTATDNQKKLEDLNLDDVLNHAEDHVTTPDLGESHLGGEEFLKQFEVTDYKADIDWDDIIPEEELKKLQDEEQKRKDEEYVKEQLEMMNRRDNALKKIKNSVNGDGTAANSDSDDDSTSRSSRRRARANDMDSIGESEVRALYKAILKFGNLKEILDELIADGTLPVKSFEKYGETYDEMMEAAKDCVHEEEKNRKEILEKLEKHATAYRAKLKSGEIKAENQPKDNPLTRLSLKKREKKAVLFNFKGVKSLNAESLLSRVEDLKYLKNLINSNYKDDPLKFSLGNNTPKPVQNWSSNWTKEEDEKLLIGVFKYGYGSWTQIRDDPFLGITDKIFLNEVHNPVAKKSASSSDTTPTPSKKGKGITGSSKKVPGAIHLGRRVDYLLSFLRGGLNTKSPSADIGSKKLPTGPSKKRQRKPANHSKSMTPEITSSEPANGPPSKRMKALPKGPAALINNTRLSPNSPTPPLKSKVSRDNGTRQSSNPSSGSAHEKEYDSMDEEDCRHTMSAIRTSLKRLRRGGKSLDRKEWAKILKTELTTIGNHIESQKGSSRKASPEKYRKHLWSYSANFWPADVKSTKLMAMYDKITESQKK
Protein translocase subunit SecA (Escherichia coli (strain K12)), sequence (P10408 whole entry): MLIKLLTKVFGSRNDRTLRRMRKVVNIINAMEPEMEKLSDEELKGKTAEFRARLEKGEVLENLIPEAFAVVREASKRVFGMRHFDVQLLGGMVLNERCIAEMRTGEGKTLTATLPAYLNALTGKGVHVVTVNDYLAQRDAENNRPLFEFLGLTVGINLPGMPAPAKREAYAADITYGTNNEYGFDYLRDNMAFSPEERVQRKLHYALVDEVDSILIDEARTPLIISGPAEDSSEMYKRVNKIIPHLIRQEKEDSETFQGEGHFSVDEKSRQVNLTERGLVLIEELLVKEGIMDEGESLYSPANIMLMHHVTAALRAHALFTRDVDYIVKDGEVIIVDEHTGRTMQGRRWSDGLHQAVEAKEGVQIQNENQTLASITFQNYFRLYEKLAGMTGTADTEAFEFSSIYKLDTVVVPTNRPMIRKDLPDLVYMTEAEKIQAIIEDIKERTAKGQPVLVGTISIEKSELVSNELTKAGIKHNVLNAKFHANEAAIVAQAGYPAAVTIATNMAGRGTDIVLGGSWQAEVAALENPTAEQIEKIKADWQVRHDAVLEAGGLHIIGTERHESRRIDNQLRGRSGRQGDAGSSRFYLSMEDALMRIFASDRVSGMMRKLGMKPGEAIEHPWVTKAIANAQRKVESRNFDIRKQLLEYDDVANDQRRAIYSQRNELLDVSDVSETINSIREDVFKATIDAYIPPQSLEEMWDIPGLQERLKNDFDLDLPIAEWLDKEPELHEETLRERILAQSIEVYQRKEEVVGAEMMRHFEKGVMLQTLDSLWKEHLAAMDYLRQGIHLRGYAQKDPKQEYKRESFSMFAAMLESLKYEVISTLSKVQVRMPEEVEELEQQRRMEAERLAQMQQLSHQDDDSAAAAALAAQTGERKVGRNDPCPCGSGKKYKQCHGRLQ

`CC(Cn1ccnc1)NC(=O)C1(c2ccc(F)cc2)CC1` (stereo unspecified): the Percent Effect is -2.91% in test [1]; 17.7% in test [2]; -3.38% in test [3]; -4.39% in test [4]; 2.93% in the test with Trypanosoma cruzi; -3.42% in [5]. Moreover, the Percent Effect in test [6] was 4.83%; in the test filed under Homo sapiens it was -2.07%; in [7], 1.48%; in [8], 16.5%; in test [9], -3.1%.

For `O=C(NCCNc1ncccn1)c1ccc(-c2ccco2)[nH]c1=O`, the Percent Effect was -5.27% in test [1]; 27% in test [2]; -6.43% in test [3]; 9.97% in test [4]; 1.23% with Trypanosoma cruzi; -11.6% in [5]. The Percent Effect is 15.9% in test [6]; 6.48% in the test filed under Homo sapiens; 8.37% in test [7]; 23.5% in test [8]; -11.4% in [9].

For `CCN(CC)C(=O)c1cc(C2CCCN2C)ccn1` (stereo unspecified), the Percent Effect is -5.39% in test [1]; 23% in [2]; -2.48% in [3]; -2.94% in [4]; 0.988% in the test with Trypanosoma cruzi; -2.55% in test [5]. Further, the Percent Effect is 15.4% in test [6]; -5.61% in the test listed under Homo sapiens; 5.38% in [7]; 11.7% in [8]; -12.8% in test [9].

As for `COc1ccc(C2=CCN(C(=O)CN(C)CC(C)C#N)CC2)cc1` (stereo unspecified), the Percent Effect was -8.6% in test [1]; -12.7% in [2]; -4.45% in test [3]; 7.49% in test [4]; 10.5% in the test with Trypanosoma cruzi; -6.84% in test [5]. The Percent Effect in [6] is 0.901%; in the test listed under Homo sapiens it was 10.5%; in test [7], 7.39%; in test [8], 13.9%; in test [9], -8.15%.

With `CS(=O)(=O)NCCCN1CCCC1Cc1ccccc1` (stereo unspecified), the Percent Effect in [1] is -4.3%; in test [2], 0%; in [3], -5.49%; in test [4] it was 11.9%; with Trypanosoma cruzi, 3.49%; in test [5], -3.42%. For the same molecule, the Percent Effect in test [6] is 9.09%; in the test filed under Homo sapiens, 13%; in [7], 5.42%; in test [8], 16.5%; in [9], -3.37%.

As for `CCOC(=O)c1sc2ccsc2c1CNC(=O)C(C)(C)C#N`, the Percent Effect was -2.65% in [1]; 0% in [2]; 8.08% in test [3]; 1.84% in test [4]; 1.76% in the test with Trypanosoma cruzi; -5.73% in test [5]. Also, the Percent Effect was -5.57% in test [6]; 13.9% in the test filed under Homo sapiens; 5.94% in test [7]; 11% in test [8]; 14.5% in test [9].

As to `OCCn1cc(CN2CCN(CCOc3ccccc3F)CC2)cn1`, the Percent Effect in test [1] was -9.62%; in [2], 0%; in [3], 7.1%; in [4], 3.17%; in the test on Trypanosoma cruzi, -5.48%; in test [5], 2.03%. Besides, the Percent Effect is 4.49% in test [6]; 11.7% in the test filed under Homo sapiens; -2.97% in test [7]; -8.54% in test [8]; 11.3% in [9].

As for `CC(C(=O)N1CCN(c2cnccn2)CC1)n1cncn1` (stereo unspecified), the Percent Effect in [1] was -0.0716%; in test [2] it was 1.27%; in test [3] it was 4.88%; in test [4], 1.64%; with Trypanosoma cruzi it was -4%; in test [5] it was 7.53%. Moreover, the Percent Effect is 8.23% in test [6]; 11.1% in the test filed under Homo sapiens; 3.12% in [7]; 10.1% in [8]; -8.39% in [9].

For the molecule `Cc1ccc(N2CC[C@H]3OCC[C@@]3(C(=O)NC(C)C)C2)nn1`, the Percent Effect was -2.37% in test [1]; 2.7% in test [2]; -2.16% in test [3]; 0.317% in test [4]; 2.15% in the test with Trypanosoma cruzi; 16.7% in test [5]. In addition, the Percent Effect in test [6] was 6.85%; in the test listed under Homo sapiens it was 4.31%; in test [7], 6.93%; in test [8], 18.3%; in test [9] it was -5.52%.

For `O=C(c1ccncc1)N1Cc2ccccc2OC2(CCOCC2)C1`, the Percent Effect in test [1] is -2.73%; in [2], 9.46%; in test [3], 10.5%; in test [4] it was 1.54%; with Trypanosoma cruzi, 0.395%; in test [5] it was -5.8%. Besides, the Percent Effect in test [6] was 16.1%; in the test listed under Homo sapiens, 7.47%; in test [7] it was 4.3%; in test [8], 6.49%; in test [9], -15.3%.

As for `CCn1c(C2CCCN(Cc3nccn3CCOC)C2)nn(C)c1=O` (stereo unspecified), the Percent Effect in test [1] was -0.824%; in test [2] it was 8.11%; in [3], -5.71%; in test [4], 28.2%; in the test with Trypanosoma cruzi it was 3.03%; in [5], 32.5%. The Percent Effect is 3.69% in test [6]; -44.6% in the test listed under Homo sapiens; 9.68% in [7]; 18.5% in test [8]; -6.18% in [9].
